In PubChem BioAssay (NCATS):
Records with an inconclusive call do not appear. Entries that show only a call come without a potency. The source made the active and inactive calls. Unless noted, calls come from the whole dose curve; as a rule, active = well fitted curve in the direction sought with a large enough effect; inconclusive = small, poorly fitted or top-dose-only effect, or another doubt; inactive = no such curve, though single readings can be large; an effect the other way counts as inactive or inconclusive.

Legend:
[1] = target: Luciferin 4-monooxygenase (Photinus pyralis) (UniProt P08659); experiment: Biochemical firefly luciferase enzyme assay for NPC (AID 624030);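 note: purified P. pyralis luciferase at 10 nM with luciferin and ATP substrate; nearly all actives have a fitted effect of over 70% in size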
How it was run: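 Counter-screen for direct inhibition of the luciferase enzyme by approved-drug library compounds, run at 10 nM enzyme in 50 mM Tris acetate (final). Luminescence was read within 5 min of enzyme-buffer addition and normalized to PTC124 versus DMSO (0%).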

[2] = S16 Schwann cell PMP22 intronic element beta-lactamase assay (AID 624044; calls by dose curve; note: nearly all actives have a fitted effect of over 15% in size; note: potency is the fitted concentration of half-maximal effect); conditions: S16 rat Schwann cells, PMP22 element beta-lactamase FRET, 24 h; ratio activity, negative = inhibition: at 38.3 µM (top of the series)
How it was run: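 Rat S16 Schwann cells with beta-Lac driven by a PMP22 intronic element, compound-treated 24 h at 37 °C. LiveBLAzer FRET B/G read: 460 nm normalized to potassium clavulanate vs DMSO; 535 nm FRET as viability; concentration-effect curves classified.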

[3] = S16 Schwann cell PMP22 intronic element firefly luciferase assay (AID 624032); note: nearly all actives have a fitted effect of over 30% in size; note: potency is the fitted concentration of half-maximal effect
How it was run: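 Rat S16 Schwann cells stably carrying a PMP22 intronic element-driven Fluc reporter were seeded overnight, then exposed to compounds for 24 h at 37 °C. Luminescence was normalized to PTC124 (positive control) and DMSO (0% activity).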

[4] = qHTS assay for small molecule activators of the nuclear factor-kappa B (NF-kB) signaling pathway (AID 651749; active = well fitted activation curve with a large enough effect in the signal ratio; the % refers to the signal ratio; note: potency is the fitted concentration of half-maximal effect); conditions: NF-kB-bla ME-180 cells, beta-lactamase FRET ratio, 16 h; activation: stronger effect = higher value
How it was run: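 ME-180 cells stably carrying a beta-lactamase reporter under an NF-kB response element were exposed to compound or DMSO vehicle for 16 hr at 37C, 5% CO2. Pathway activation was read by FRET, since reporter expression disrupts FRET.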

Luciferin 4-monooxygenase (Photinus pyralis), sequence (P08659 whole entry, looked up): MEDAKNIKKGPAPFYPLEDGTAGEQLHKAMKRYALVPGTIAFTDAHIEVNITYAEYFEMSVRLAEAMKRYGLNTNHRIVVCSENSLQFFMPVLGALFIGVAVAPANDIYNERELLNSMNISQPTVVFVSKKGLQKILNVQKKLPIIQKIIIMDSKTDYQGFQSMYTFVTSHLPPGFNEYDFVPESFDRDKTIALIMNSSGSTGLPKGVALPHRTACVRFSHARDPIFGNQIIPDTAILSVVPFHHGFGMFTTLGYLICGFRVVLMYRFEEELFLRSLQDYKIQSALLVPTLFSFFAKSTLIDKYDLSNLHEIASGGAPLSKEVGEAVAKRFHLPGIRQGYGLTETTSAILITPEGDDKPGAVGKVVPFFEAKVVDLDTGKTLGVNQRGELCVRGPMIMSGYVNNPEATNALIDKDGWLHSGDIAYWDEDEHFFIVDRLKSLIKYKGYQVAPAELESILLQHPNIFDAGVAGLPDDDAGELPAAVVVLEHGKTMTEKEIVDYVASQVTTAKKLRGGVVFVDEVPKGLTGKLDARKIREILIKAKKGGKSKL

COc1ccc2c3c1OC1C(O)C=CC4[C@@H](C2)NCC[C@]314 (some centres undefined)
Potency [1]: inactive

C#C[C@]1(OC(=O)CCCCCC)CC[C@H]2C3CCC4=CC(=O)CC[C@@H]4[C@H]3CC[C@@]21C (some centres undefined)
Potency [1]: inactive

C[N+]1(CCF)[C@@H]2CC[C@@H]1CC(OC(=O)C(O)(c1ccccc1)c1ccccc1)C2 (some centres undefined)
Potency [1]: inactive

Cc1ccc2c(c1)[C@]13CCCC[C@@H]1[C@@H](C2)N(C)CC3
Potency [1]: inactive

CC(C)=CCN1CC[C@@]2(C)c3cc(O)ccc3C[C@@H]1C2C (some centres undefined)
Potency [1]: inactive

C[C@]12CCC3C(CCC4=CC(=O)CC[C@@H]43)C1CCC2O (some centres undefined)
Potency [1]: inactive

C=CCC1(O)CCC2C3CCC4=CC(=O)CCC4=C3C=CC21C (centres undefined)
Potency [1]: inactive

C[C@]12CCC(=O)C=C1CC[C@H]1C2CC[C@@]2(C)[C@@H]1CC[C@]2(C)O (some centres undefined)
Potency [1]: inactive

CCC(N)CCc1c[nH]c2ccccc12 (centres undefined)
Potency [1]: inactive

CC12CCC(=O)CC1CCC1C2CCC2(C)C1CCC2(C)O (centres undefined)
Potency [1]: inactive

Clc1ccc([C@H]2CC3CCC2N3)cn1 (some centres undefined)
Potency [1]: inactive

COc1ccc2c3c1OC1[C@H](O)CCC4[C@@H](C2)N(C)CC[C@]314 (some centres undefined)
Potency [1]: inactive

COc1cc(CCN)c(OC)cc1Br
Potency [1]: inactive

CCc1cc(OC)c(CC(C)N)cc1OC (centres undefined)
Potency [1]: inactive

CC(=O)[C@@]1(O)CC[C@@H]2[C@@H]3CCC4=CC(=O)CC[C@]4(C)[C@]3(F)[C@@H](O)C[C@@]21C
Potency [1]: inactive

Cc1c(N)nc([C@@H](CC(N)=O)NC[C@H](N)C(N)=O)nc1C(=O)N[C@H](C(=O)N[C@H](C)[C@H](O)[C@H](C)C(=O)N[C@@H](C(=O)NCCc1nc(-c2nc(C(=O)NCCC[S+](C)C)cs2)cs1)[C@H](C)O)[C@H](O[C@@H]1O[C@@H](CO)[C@@H](O)[C@H](O)[C@@H]1O[C@H]1O[C@H](CO)[C@H](O)[C@H](OC(N)=O)[C@@H]1O)c1cnc[nH]1
Potency [1]: inactive

COC1=CC=C2[C@H]3Cc4ccc(OC)c5c4[C@@]2(CCN3C)C1O5 (some centres undefined)
Potency [1]: inactive

CC(=O)Oc1ccc2c3c1OC1C(OC(C)=O)C=CC4[C@@H](C2)N(C)CC[C@]314 (some centres undefined)
Potency [1]: inactive

CCC(=O)O[C@@](Cc1ccccc1)(c1ccccc1)[C@H](C)CN(C)C
Potency [1]: inactive

COc1cc(CC(C)N)c(OC)cc1C (centres undefined)
Potency [1]: inactive

C[C@H]1[C@@H]2Cc3ccc(O)cc3[C@]1(C)CCN2C
Potency [1]: inactive

CCC(=O)OC1[C@@H](N2CCCCC2)C[C@H]2[C@@H]3CC[C@H]4C[C@H](OC(C)=O)[C@@H](N5CCCCC5)C[C@]4(C)[C@H]3CC[C@]12C (some centres undefined)
Potency [1]: inactive

CCON=C(CC)C1=C(O)CC(c2c(C)cc(C)cc2C)CC1=O (centres undefined)
Potency [1]: inactive

CC1[C@H]2Cc3ccc(O)cc3[C@]1(C)CCN2C (some centres undefined)
Potency [1]: inactive

Oc1ccc2c3c1O[C@H]1[C@@H](O)C=CC4[C@@H](C2)NCC[C@@]341 (some centres undefined)
Potency [1]: inactive

CCC1CC2CC3c4[nH]c5ccc(OC)cc5c4CCN(C2)C13 (centres undefined)
Potency [1]: inactive

CC(N)C(=O)c1ccccc1 (centres undefined)
Potency [1]: inactive

C=CCC1(C(C)CCC)C(=O)NC(=O)NC1=O (centres undefined)
Potency [1]: inactive

CC1[C@H]2Cc3ccc(O)cc3[C@]1(C)CCN2CCc1ccccc1 (some centres undefined)
Potency [1]: inactive

CC(C)=CCN1CC[C@@]2(C)c3cc(O)ccc3C[C@H]1[C@@H]2C
Potency [1]: inactive

CN1CC[C@]23c4c5ccc(O)c4OC2C(O)C=CC3[C@H]1C5 (some centres undefined)
Potency [1]: inactive

CN1[C@@H]2CC[C@H]1CC(OC(=O)C(CO)c1ccccc1)C2 (some centres undefined)
Potency [1]: inactive

CC(=O)OC1CC(OC2C(O)CC(OC3C(O)CC(O[C@H]4CC[C@]5(C)C6CC[C@]7(C)[C@@H](C8=CC(=O)OC8)[C@@H](O)C[C@]7(O)[C@@H]6CC[C@@H]5C4)OC3C)OC2C)OC(C)C1OC1OC(CO)C(O)C(O)C1O (some centres undefined)
Potency [1]: inactive

CN[C@H]1C[C@@H](N)[C@H](O)[C@@H](O[C@@H]2O[C@H](CO)[C@H](O)[C@@H]3O[C@]4(O[C@@H]23)O[C@H]([C@@H](N)CO)[C@H](O)[C@@H](O)[C@H]4O)[C@@H]1O
Potency [1]: inactive

CC(C)CC1C(=O)N2CCCC2C2(O)OC(NC(=O)C3CC4c5cccc6[nH]cc(c56)CC4N(C)C3)(C(C)C)C(=O)N12 (centres undefined)
Potency [1]: inactive

CCNC(C)Cc1ccc2c(c1)OCO2 (centres undefined)
Potency [1]: inactive

CN[C@H](C)Cc1ccccc1
Potency [1]: inactive

CC1(O)CCC2C3CCC4=CC(=O)CCC4(C)C3(F)C(O)CC21C (centres undefined)
Potency [1]: inactive

CC(C)[C@@]1(NC(=O)[C@H]2C[C@H]3c4cccc5[nH]cc(c45)C[C@@H]3N(C)C2)O[C@]2(O)[C@H]3CCCN3C(=O)CN2C1=O (tested in a mixture with another compound)
Potency [1]: inactive

O=[N+]([O-])NC1=NCCN1Cc1ccc(Cl)nc1
Potency [1]: inactive

C[C@H](CCCC(C)(C)O)[C@H]1CC[C@H]2[C@@H]3CC=C4C[C@@H](O)CC[C@]4(C)[C@H]3CC[C@]12C
Potency [2]: inactive

COc1ccc2c3c1OC1C(O)C=CC4[C@@H](C2)N(C)CC[C@]314 (some centres undefined)
Potency [1]: inactive

C[n+]1c2cc(N)ccc2cc2ccc(N)cc21
Potency [3]: 1.81 µM (active)

Cc1cn([C@H]2C[C@H](O)[C@@H](CO)O2)c(=O)[nH]c1=O
Potency [3]: inactive

O=C(O[C@@H]1Cc2c(O)cc(O)cc2O[C@@H]1c1cc(O)c(O)c(O)c1)c1cc(O)c(O)c(O)c1
Potency [4]: 12.6 µM (active)

NC(=O)Oc1ccc(Cc2ccccc2)cc1
Potency [3]: inactive

CC1(Cn2ccnn2)[C@H](C(=O)O)N2C(=O)C[C@H]2S1(=O)=O (some centres undefined)
Potency [2]: 12.6 µM (active)

NC(C(=O)O)[C@@H]1CC(Cl)=NO1 (some centres undefined)
Potency [3]: 2.56 µM (active) | Potency [2]: 19.9 µM (active)
